Each structure is given as a SMILES string. Values without a mark were called inactive. Where a call stands in place of a potency, no number is given. The source made the active and inactive calls. Calls come from the whole dose curve.

Acetylcholinesterase (Homo sapiens), sequence (P22303 whole entry, looked up): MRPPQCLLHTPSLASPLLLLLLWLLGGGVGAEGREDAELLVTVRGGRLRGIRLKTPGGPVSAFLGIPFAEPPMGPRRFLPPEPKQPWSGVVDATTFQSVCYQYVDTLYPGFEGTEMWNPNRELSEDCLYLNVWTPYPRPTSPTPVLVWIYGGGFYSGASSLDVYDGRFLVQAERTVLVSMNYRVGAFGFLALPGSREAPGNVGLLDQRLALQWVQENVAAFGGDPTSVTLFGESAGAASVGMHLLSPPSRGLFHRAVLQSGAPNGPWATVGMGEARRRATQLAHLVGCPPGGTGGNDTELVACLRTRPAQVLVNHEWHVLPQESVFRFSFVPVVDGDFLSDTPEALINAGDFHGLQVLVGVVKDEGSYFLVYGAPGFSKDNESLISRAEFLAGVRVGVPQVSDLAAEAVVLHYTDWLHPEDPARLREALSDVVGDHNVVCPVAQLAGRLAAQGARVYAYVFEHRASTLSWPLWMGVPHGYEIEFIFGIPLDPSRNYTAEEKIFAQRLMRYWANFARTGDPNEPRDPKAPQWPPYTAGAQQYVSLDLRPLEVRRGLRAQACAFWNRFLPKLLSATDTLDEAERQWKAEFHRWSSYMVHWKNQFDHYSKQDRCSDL

This test addresses Acetylcholinesterase (Homo sapiens) (UniProt P22303). The test is described as follows: Acetylcholinesterase (AChE) small molecule antagonists: enzyme-based qHTS assay with human liver microsomes (AID 1347399). Note: nearly all actives have a fitted effect of over 60% in size. To be noted: Potency: qHTS inhibition; outcome: qHTS inhibition; series mostly up to 115 µM. Put shortly: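 Recombinant human AChE (50 mU/mL in the enzyme mix) and human liver microsomes (0.25 mg/mL final) were preincubated with compound and NADPH (0.25 mg/mL final) for 30 min at 37 C. Acetylthiocholine/DTNB was then added; thiocholine was read colorimetrically after 10 min at room temperature.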
(In general: Quantitative high-throughput screening tests each substance at several concentrations.)
Consider `Cc1ccc2c(c1[N+](=O)[O-])C(=O)c1ccccc1C2=O`, for which the Potency entry is “inactive”. Still for that read-out and setting: as for `CN1CCN(C2=Nc3ccccc3Oc3ccc(Cl)cc32)CC1`, the entry is “inactive”; as for `CCCCOC(=O)CCCCC(=O)OCCCC`, “inactive”; as for `C/C(=N\[Si](C)(C)C)O[Si](C)(C)C`, “inactive”. Regarding `Fc1ccc(C(c2ccc(F)cc2)N2CCN(C/C=C/c3ccccc3)CC2)cc1`, the Potency result was “inactive”. Same read-out and setting: for `CCCCCCCCCC[N+](C)(C)[O-]` the value was “inactive”; for `COC(=O)CC#N`, “inactive”. On the same count and under the same terms, for `CC(=N\O)/C(C)=N/O` the value was “inactive”; for `COc1ccccc1N1CCN(CC(O)COc2cc(OC)c(OC)c(OC)c2)CC1` (centres undefined), “inactive”. Take `CNCC(O)c1ccc(O)c(O)c1` (centres undefined): the result was inactive. As to `O=C(O)[C@H](O)c1ccccc1`, the Potency entry was “inactive”. For `OCC(CO)N[C@H]1C[C@](O)(CO)[C@@H](O)[C@H](O)[C@H]1O`, the Potency result was “inactive”. The same measure, in the same setting: as for `Clc1ccc2n[nH]nc2c1`, the entry is “inactive”. Consider `O=S(=O)(O)c1ccc2c(N=Nc3ccc(S(=O)(=O)O)c4ccccc34)c(O)c(S(=O)(=O)O)cc2c1`, for which the activity change, negative = inhibition is 1.78% [at 10.5 µM]. As to `CSSc1ccoc1C`, the Potency entry was “inactive”. The same measure, in the same setting: for `CCCCCCCC/C=C\CCCCCCCC(=O)N(C)CC(=O)O` the value was “inactive”. Take `C#CC(O)C(CC)CCCC` (centres undefined): the Potency result is “inactive”. In the case of `O=C(c1ccco1)N1CCNCC1`, the Potency result is “inactive”. The same measure, in the same setting: as for `CC1COc2c(N3CCN(C)CC3)c(F)cc3c(=O)c(C(=O)O)cn1c23` (centres undefined), the entry is “inactive”. For `O=C(O)c1ccc(O)c(O)c1`, the Potency result was “inactive”. On the same count and under the same terms, for `CC(O)C1CCCCC1` (centres undefined) the value was “inactive”. Still for that read-out and setting: as for `C1=CCC(c2ccccc2)CC1` (centres undefined), the entry is “inactive”.

For the compound `C/C=C/C(=O)C1=C(C)C=CCC1(C)C`, the Potency result was “inactive”. On the same count and under the same terms, for `C[N+]1([O-])CCOCC1` the value was “inactive”; for `CCCOC(OCCC)OCCC`, “inactive”; for `CCCC(=O)O[C@]1(C(=O)CCl)[C@@H](C)C[C@H]2[C@@H]3CCC4=CC(=O)C=C[C@]4(C)[C@@]3(F)C(=O)C[C@@]21C`, “inactive”. For the compound `Cc1cc(CC(=O)O)c(C)n1-c1ccc(Cl)cc1`, the Potency result is “inactive”.

For the compound `CNC(=S)NC`, the Potency result was “inactive”. On the same count and under the same terms, for `C=CC(=O)OCC1CCCO1` (centres undefined) the value was “inactive”.

For `CN1CCCN=C1COC(=O)C(O)(c1ccccc1)C1CCCCC1` (centres undefined), the Potency entry is “inactive”. On the same count and under the same terms, for `Cc1ccc(O)cn1` the value was “inactive”. For `O=c1[nH]sc2ccccc12`, the Potency result was “inactive”.

Consider `CCCO`, for which the Potency result is “inactive”. The same measure, in the same setting: for `CC(C)CCCC(C)(C)O` the value was “inactive”; for `CCCCCCOC(=O)NC(=N)c1ccc(NCc2nc3cc(C(=O)N(CCC(=O)OCC)c4ccccn4)ccc3n2C)cc1`, “inactive”; for `C=CCCC(=O)O`, “inactive”. The same measure, in the same setting: for `CC(C)(C)C(=O)OCOC(=O)C1N2C(=O)CC2S(=O)(=O)C1(C)C` (centres undefined) the value was “inactive”. On the same count and under the same terms, as for `CC1=NN(c2cccc(S(=O)(=O)O)c2)C(=O)C1`, the entry is “inactive”.

For `Cc1cc(C)cc([N+](=O)[O-])c1`, the Potency entry was “inactive”.

The values above are taken from PubChem BioAssay (Tox21).
